# About 83,000 compounds went through this panel and 20% of them were active in at least one assay; those are over-represented in the sample as a whole.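 Each cell line was grown in a 96-well plate and treated with one concentration of compound for 48 hours. Values below 10 were considered active.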 The source made the active and inactive calls.
# Tested on: BT-549 breast
# Assay: NCI-60 one-dose screen, 48 h (100 = growth as untreated, 0 = no growth, -100 = all killed)
# Settings: 10 µM unless noted
row,Compound,growth
1,Cc1nc2c(-c3cnc(N)nc3)nc(N3CCOCC3)nc2n1C(C)C,-3.32% (active)
2,C=CC[C@]1(O)CC[C@H]2[C@@H]3CCc4cc(O)ccc4[C@H]3CC[C@@]21C,93.6% (inactive)
3,COS(=O)(=O)CCN(CCOS(C)(=O)=O)S(C)(=O)=O,97.5% (inactive)
4,Cc1nc2ccc(Nc3nc(NCCN4CCOCC4)nc(Nc4ccc(F)cc4)n3)cc2n1Cc1ccccc1,49.9% (inactive)
5,COC1CC(N)C2OC(c3ccccc3)OCC2O1 (stereo not given),106% (inactive)
6,COc1ccc2[nH]cc(C(c3ccc(Cl)cc3)N3CCCC3)c2c1 (stereo not given),65.9% (inactive)
7,CCOP(=O)(O)OP(=O)(O)OCC,102% (inactive)
8,COc1cccc(/C=N/N=C(N)N)c1,114% (inactive)
9,COc1ccc(C2CC(c3ccc(Nc4ccnc5cc(Cl)ccc45)cc3)=NN2c2ccccc2)cc1 (stereo not given),99.8% (inactive)
10,CC1=C(O)C(=O)C(c2c(C)cc(C)c(Br)c2C)=C(O)C1=O,73.1% (inactive)
11,FC(F)(F)C1=NNC(c2ccc3ccccc3c2)=NN1,107% (inactive)
12,NC(N)=N/N=C\c1ccc(OCc2ccccc2)cc1,89.3% (inactive)
13,COc1ccc(NC(=O)C2c3ccccc3C(=O)N(CC(C)C)C2c2cccs2)cc1 (stereo not given),98.9% (inactive)
14,NC(N)=N/N=C\c1cccc(OCc2ccccc2)c1,94.1% (inactive)
15,CS(=O)(=O)Nc1cc(-c2cc3ncc(C#N)c(Nc4ccc(Oc5ccccc5)c(Cl)c4)c3s2)cnc1Cl,51% (inactive)
16,Cc1ccc(NC(=O)c2nc(S(C)(=O)=O)oc2-c2ccc(F)cc2)cc1Nc1ccc2ncn(C)c(=O)c2c1,66.3% (inactive)

row,Compound,growth
1,CC(=O)[C@H]1CC[C@H]2[C@@H]3CC[C@H]4CC=CC[C@]4(C)[C@H]3CC[C@]12C,102% (inactive)
2,COc1cccc(NC(=O)[C@H](C(C)C)n2c(=O)[nH]c3ccccc3c2=O)c1,102% (inactive)
3,CC(C)N1CCN(c2ccncc2S(=O)(=O)N2CCN(C)CC2)CC1,107% (inactive)
4,[O-]/[N+](=C\c1ccccc1)CC1(O)CCCCC1,111% (inactive)
5,CCc1ccc(-c2ccc(NC3CCCCCC3)nn2)cc1S(N)(=O)=O,103% (inactive)
6,C[C@@H]1C[C@H](N)C[C@H](c2ccncc2NC(=O)c2ccc(F)c(-c3c(F)cccc3F)n2)C1,51.2% (inactive)
7,COC(=O)C(CCC(=O)CCl)N1C(=O)c2ccccc2C1=O (stereo not given),55.7% (inactive)
8,CCCCCCCCCCCCCCC(C(=O)OCC)C(=O)OCC,104% (inactive)
9,O=C(Nc1ccc2[nH]c3ccccc3c2c1)c1ccccc1Cl,61.2% (inactive)
10,CN(C)c1ccc(/C=C(\C#N)c2nc3ccccc3n2C)cc1,39.7% (inactive)
11,O=C(CS)OCC(COC(=O)CS)(COC(=O)CS)COC(=O)CS,108% (inactive)
12,C#CC[C@@H]1C[C@]2(C)[C@H]3CC=C4[C@H]5[C@@H](C)[C@H](C)CC[C@]5(C(=O)NCCCCN)CC[C@@]4(C)[C@]3(C)CC[C@H]2C(C)(C)[C@H]1OC(C)=O,93.8% (inactive)
13,CC(=O)N1N=C(c2ccc(C)cc2)CC1c1cn(-c2ccccc2)nc1-c1cccc(Nc2ccnc3cc(Cl)ccc23)c1 (stereo not given),87.3% (inactive)
14,CCN(CC)CCC(CNc1ccnc2cc(Cl)ccc12)c1ccc(O)cc1 (stereo not given),80.5% (inactive)
15,CNC(=O)c1ccccc1Sc1ccc2c(/C=C/c3ccccn3)n[nH]c2c1,16.2% (inactive)

# Tested on: MDA-MB-435 melanoma
# Assay: as above
# Settings: 10 µM unless noted
row,Compound,growth
1,COc1ccc(C2C3CCc4ccccc4C3=NN2C(=O)c2cc(OC)c(OC)c(OC)c2)cc1O (stereo not given),96.2% (inactive)
2,CCOC(=O)c1ccc(NC(=O)NC2=NCCS2)cc1,48.3% (inactive)
3,CC(C)COC(=O)NC(C)(C)C,107% (inactive)
4,Cn1c(=O)c2[nH]c(Cc3ccc4c(c3)OCO4)nc2n(C)c1=O,107% (inactive)
5,Nc1nc(N)c2c(n1)NC(c1sc(Cl)nc1Cl)CC(c1ccc3c(c1)OCO3)=N2 (stereo not given),-9.34% (active)
6,Cc1ccccc1N1C(c2ccccc2)=NNC12C=CC(=O)c1c(O)cccc12 (stereo not given),-89.5% (active)
7,Nc1nc(N)c2c(n1)NC(c1sc(Cl)nc1Cl)CC(c1ccccc1)=N2 (stereo not given),2.29% (active)
8,C=C1NC(=O)C(C(C)CC)NC(=O)C2CSCC(NC(=O)CCC(=O)O)C(=O)NC(Cc3ccccc3)C(=O)NC(C)C(=O)NC(CC(C)CC)C(=O)NC(C(=O)NC(Cc3ccccc3)C(=O)N3CCCC3C(=O)N2)C(C)OC(=O)C(CO)NC(=O)C(C(O)COC)N(C)C(=O)C(C(C)C)NC(=O)C(CC(C)CC)NC1=O (stereo not given),-34.8% [6 µM] (active)
9,Cc1nc2c(-c3cnc(N)nc3)nc(N3CCOCC3)nc2n1C(C)C,4.17% (active)
10,C=CC[C@]1(O)CC[C@H]2[C@@H]3CCc4cc(O)ccc4[C@H]3CC[C@@]21C,38.9% (inactive)
11,COS(=O)(=O)CCN(CCOS(C)(=O)=O)S(C)(=O)=O,108% (inactive)
12,Cc1nc2ccc(Nc3nc(NCCN4CCOCC4)nc(Nc4ccc(F)cc4)n3)cc2n1Cc1ccccc1,52.2% (inactive)
13,COC1CC(N)C2OC(c3ccccc3)OCC2O1 (stereo not given),102% (inactive)
14,COc1ccc2[nH]cc(C(c3ccc(Cl)cc3)N3CCCC3)c2c1 (stereo not given),105% (inactive)
15,CCOP(=O)(O)OP(=O)(O)OCC,110% (inactive)
16,COc1cccc(/C=N/N=C(N)N)c1,114% (inactive)
17,COc1ccc(C2CC(c3ccc(Nc4ccnc5cc(Cl)ccc45)cc3)=NN2c2ccccc2)cc1 (stereo not given),80.3% (inactive)
18,CC1=C(O)C(=O)C(c2c(C)cc(C)c(Br)c2C)=C(O)C1=O,73.2% (inactive)
19,FC(F)(F)C1=NNC(c2ccc3ccccc3c2)=NN1,102% (inactive)
20,NC(N)=N/N=C\c1ccc(OCc2ccccc2)cc1,9.55% (active)

row,Compound,growth
1,COc1ccc(NC(=O)C2c3ccccc3C(=O)N(CC(C)C)C2c2cccs2)cc1 (stereo not given),103% (inactive)
2,NC(N)=N/N=C\c1cccc(OCc2ccccc2)c1,35.1% (inactive)
3,CS(=O)(=O)Nc1cc(-c2cc3ncc(C#N)c(Nc4ccc(Oc5ccccc5)c(Cl)c4)c3s2)cnc1Cl,67.4% (inactive)
4,Cc1ccc(NC(=O)c2nc(S(C)(=O)=O)oc2-c2ccc(F)cc2)cc1Nc1ccc2ncn(C)c(=O)c2c1,69.4% (inactive)
5,CC(=O)[C@H]1CC[C@H]2[C@@H]3CC[C@H]4CC=CC[C@]4(C)[C@H]3CC[C@]12C,101% (inactive)
6,COc1cccc(NC(=O)[C@H](C(C)C)n2c(=O)[nH]c3ccccc3c2=O)c1,108% (inactive)
7,CC(C)N1CCN(c2ccncc2S(=O)(=O)N2CCN(C)CC2)CC1,101% (inactive)
8,[O-]/[N+](=C\c1ccccc1)CC1(O)CCCCC1,100% (inactive)
9,CCc1ccc(-c2ccc(NC3CCCCCC3)nn2)cc1S(N)(=O)=O,106% (inactive)
10,C[C@@H]1C[C@H](N)C[C@H](c2ccncc2NC(=O)c2ccc(F)c(-c3c(F)cccc3F)n2)C1,34.5% (inactive)
11,COC(=O)C(CCC(=O)CCl)N1C(=O)c2ccccc2C1=O (stereo not given),35.2% (inactive)
12,CCCCCCCCCCCCCCC(C(=O)OCC)C(=O)OCC,96.1% (inactive)
13,O=C(Nc1ccc2[nH]c3ccccc3c2c1)c1ccccc1Cl,-53.1% (active)
14,CN(C)c1ccc(/C=C(\C#N)c2nc3ccccc3n2C)cc1,-26.2% (active)
15,O=C(CS)OCC(COC(=O)CS)(COC(=O)CS)COC(=O)CS,78.8% (inactive)
16,C#CC[C@@H]1C[C@]2(C)[C@H]3CC=C4[C@H]5[C@@H](C)[C@H](C)CC[C@]5(C(=O)NCCCCN)CC[C@@]4(C)[C@]3(C)CC[C@H]2C(C)(C)[C@H]1OC(C)=O,40% (inactive)
17,CC(=O)N1N=C(c2ccc(C)cc2)CC1c1cn(-c2ccccc2)nc1-c1cccc(Nc2ccnc3cc(Cl)ccc23)c1 (stereo not given),13.8% (inactive)
18,CCN(CC)CCC(CNc1ccnc2cc(Cl)ccc12)c1ccc(O)cc1 (stereo not given),60.7% (inactive)
19,CNC(=O)c1ccccc1Sc1ccc2c(/C=C/c3ccccn3)n[nH]c2c1,39% (inactive)
